Source: PubChem BioAssay
Hits are enriched below; roughly 2% of the tested compounds scored in any of these assays.
NALP1 yeast inh – inhibitors of NALP1 inflammasome in yeast; S. cerevisiae NALP1/ASC/caspase-1 growth, X-gal OD620, 72 h; inhibition, % at 10 µM; 280,000 compounds, 0.61% hits; AID 2071; in the data active = inhibition mostly above about 24%, no sharp cut-off; inactive = mostly below about 32%
sPLA2-III inh – Inhibits HGIII-sPLA2 liposome hydrolysis, primary screen; 370,000 compounds, 0.56% hits; AID 743126; inhibition, % at 12.2 µM; QFRET BODIPY PC-A2 liposome hydrolysis, fluorescence; Q9NZ20;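 active = inhibition above mean plus 3 SD of compounds lying within the high and low control bounds, cut at about 19% in these data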;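 also: 0% = median of test compound wells and 100% = no enzyme DMSO wells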
Target sequence (Q9NZ20 whole entry, looked up): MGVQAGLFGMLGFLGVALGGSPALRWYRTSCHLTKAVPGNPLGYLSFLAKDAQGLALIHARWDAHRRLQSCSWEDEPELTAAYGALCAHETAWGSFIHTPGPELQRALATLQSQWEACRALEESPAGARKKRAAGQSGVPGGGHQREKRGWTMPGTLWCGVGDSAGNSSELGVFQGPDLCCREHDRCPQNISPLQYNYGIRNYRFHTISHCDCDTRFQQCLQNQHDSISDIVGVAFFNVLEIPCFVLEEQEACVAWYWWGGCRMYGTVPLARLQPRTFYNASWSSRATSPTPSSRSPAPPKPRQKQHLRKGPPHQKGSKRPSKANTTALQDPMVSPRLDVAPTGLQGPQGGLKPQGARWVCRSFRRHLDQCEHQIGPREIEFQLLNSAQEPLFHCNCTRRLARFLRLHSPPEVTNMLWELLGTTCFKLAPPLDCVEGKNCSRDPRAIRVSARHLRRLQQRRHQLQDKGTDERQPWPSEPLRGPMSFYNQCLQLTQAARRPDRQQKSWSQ
Fh CTSL1 inh – counter-screen for PFM18AAP inhibitors: inhibitors of F. hepatica cathepsin L1 | recombinant F. hepatica cathepsin L1, Z-Leu-Arg-MCA fluorescence | 300,000 compounds, 0.49% hits | inhibition, % at 5.96 µM | AID 1906;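 active = inhibition above the mean of all tested compounds plus 3 SD, set per screening campaign, cut at about 17% in these data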;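 also: 0% = plate median of test compound wells and 100% = 1 µM Z-Phe-Ala-diazomethylketone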
APOBEC3A inh – inhibitors of human APOBEC3A DNA deaminase | P31941 | recombinant A3A, FAM/TAMRA ssDNA deamination fluorescence | inhibition, % at 20 µM | 330,000 compounds, 0.41% hits;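 active = at least 40% inhibition at 20 µM here, with at most 30% in a related deaminase screen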;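 also: plate controls were A3A with DMSO for no effect and wells lacking A3A enzyme for full effect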
Target sequence (P31941 whole entry, looked up): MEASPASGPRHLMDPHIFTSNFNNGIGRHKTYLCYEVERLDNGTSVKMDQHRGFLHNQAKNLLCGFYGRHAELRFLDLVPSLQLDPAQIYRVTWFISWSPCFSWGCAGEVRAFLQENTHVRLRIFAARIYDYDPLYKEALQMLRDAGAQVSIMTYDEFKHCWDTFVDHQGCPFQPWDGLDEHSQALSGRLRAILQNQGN
APOBEC3G inh – blocks human APOBEC3G single-stranded DNA deamination; Q9HC16; recombinant A3G, ssDNA deamination FAM/TAMRA fluorescence; 330,000 compounds, 0.28% hits; inhibition, % at 20 µM;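 active = inhibition of at least 40% at 20 µM, with no more than 30% in the related APOBEC3A deaminase screen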;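 also: plate controls were DMSO wells with A3G for no effect and wells lacking A3G enzyme for full effect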
A3A conf – APOBEC3A (human) deaminase inhibition, confirmed | 1,400 compounds, 63% hits | shares compounds with APOBEC3A inh | recombinant A3A, ssDNA deaminase UDG fluorescence assay | inhibition, % at 20 µM;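 active = inhibition reaching a set limit, 80% of the first screen's cutoff, at 20 µM in any replicate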;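 also: plate controls were DMSO wells with A3A for no effect and wells lacking A3A enzyme for full effect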
UDG ctr A3A – inhibits UDG, flagging false APOBEC3A inhibitors | UDG counterscreen, FAM/TAMRA uracil oligo fluorescence | shares compounds with APOBEC3A inh | inhibition, % at 20 µM | AID 504714 | 1,000 tested, under 10 active; call rule not given here
* hit, by the source's call; . = no result shown.

SMILES	NALP1 yeast inh	sPLA2-III inh	Fh CTSL1 inh	APOBEC3A inh	APOBEC3G inh	A3A conf	UDG ctr A3A
COc1ccc(S[C@]2(C(=O)N3CCN(c4ncccn4)CC3)CC(=O)N[C@@H]2c2ccc(OC)cc2)cc1	.	-6.0	.	.	.	.	.
COc1ccc(CN2C/C(=C/c3ccc(C)cc3)N3C(=O)C[C@@H](c4ccccc4)N=C23)c(OC)c1	.	-10.0	.	.	.	.	.
O=C(CCc1ccccc1)N[C@H]1[C@H](OCc2ccccc2)CCC[C@@]12C(=O)N(Cc1ccccc1)c1ccc(-c3ccsc3)cc12	.	2.3	.	.	.	.	.
CC(C)C[C@H]1COc2cc(Br)ccc2S(=O)(=O)N1Cc1cn(CCC2OCCCO2)nn1	.	3.9	.	.	.	.	.
CC(C)C(C(=O)Nc1ccccc1)N1C(=O)c2ccccc2C1=O (centres undefined)	-79.6	6.9	6.4	-0.8	-5.1	.	.
O=c1c2ccccc2sn1-c1cccc(Cl)c1	.	4.0	.	.	.	.	.
Cc1c(Cl)cccc1NC(=O)CNC(=O)c1ccc2c(c1)OCCO2	.	6.8	.	51.4*	8.5	40.9*	1.9
CCN1CCN(c2ccc(S(=O)(=O)N3CCCCC3)cc2NC(=O)c2ccc([N+](=O)[O-])o2)CC1	.	-9.3	10.4	53.1*	5.5	33.4*	.
O=C(Cn1nnc2ccccc21)OCC(=O)c1ccccc1	-2.9	-11.9	-2.1	5.7	0.2	.	.
CC(C)C1Nc2ccc(C(=O)O)cc2C2C=CCC21 (centres undefined)	14.0	-11.3	1.1	40.2*	27.9	41.9*	6.3
Cc1ccc(Cl)c(OCC(=O)Nc2cccnc2)c1	-0.8	2.4	-0.9	44.0*	3.7	-2.5	.
COc1ccc(CN(C(=O)c2ccco2)C2CCS(=O)(=O)C2)cc1 (centres undefined)	-11.3	-6.4	-3.4	72.1*	-8.2	-6.4	1.7
COC(=O)C1=C(C)N(Cc2ccccc2)C(=NCCc2cccnc2)N[C@H]1c1ccccc1	-0.9	.	-4.8	79.6*	27.4	73.9*	-3.2
CC(C)c1c(C(=O)N/N=C/c2ccc3c(c2)OCO3)nnn1-c1nonc1N	13.7	-3.7	0.6	-2.0	-2.0	.	.
Cn1cnc(C(=O)N2CCN(c3ccccc3)CC2)c1C(=O)N1CCN(c2ccccc2)CC1	.	4.7	.	58.8*	16.0	67.2*	2.1
CC(c1ccccc1)n1c(Cn2ncc3ccccc3c2=O)n[nH]c1=S (centres undefined)	-1.1	6.4	-1.4	-5.4	29.8	.	.
COC(=O)c1ccc(Cn2ccc3ccc(-c4ccc5ccn(C(=O)c6ccccc6C)c5c4)cc32)cc1	.	0.6	.	.	.	.	.
Clc1cccc(CNC2CCC23CCCCC3)c1 (centres undefined)	.	5.3	.	.	.	.	.
CC(C)COC(=O)N1CC(O)CC1C(=O)Nc1ccc2c(c1)OCO2 (centres undefined)	.	4.3	.	53.5*	23.1	80.9*	-0.6
Cn1c(=O)[nH]c2c(Br)nccc21	.	3.8	.	.	.	.	.
CNc1oc(C)nc1S(=O)(=O)c1ccc(C)cc1	17.9	1.9	-0.7	-2.3	-1.9	.	.
O=C(Nc1nc2ccc([N+](=O)[O-])cc2s1)c1ccco1	-8.5	0.8	1.3	7.7	6.5	.	.
CC(C)(C)N(Cc1cn(Cc2ccccc2)nn1)S(=O)(=O)c1ccc(N2CCCCC2)cc1Br	.	-2.6	.	.	.	.	.
CN1CCN(S(=O)(=O)c2cccc(C(=O)Nc3cc(Cl)ccc3N3CCOCC3)c2)CC1	.	-11.9	-1.7	51.5*	7.7	31.3*	2.6
CNc1nc(-c2ccccn2)nnc1-c1ccccc1	4.9	2.5	4.4	0.3	0.2	.	.
SMILES	NALP1 yeast inh	sPLA2-III inh	Fh CTSL1 inh	APOBEC3A inh	APOBEC3G inh	A3A conf	UDG ctr A3A
CC(Oc1ccc(Br)cc1)C(=O)Nc1cc(Cl)ccc1N1CCN(C)CC1 (centres undefined)	.	-19.3	4.0	58.1*	9.4	54.4*	-1.9
CN(CC(=O)Nc1cccc(F)c1)C(=O)c1ccc2c(c1)OCCO2	.	2.5	2.7	40.3*	4.1	2.3	.
N/C(=N/S(=O)(=O)c1ccccc1)c1cccc([N+](=O)[O-])c1	-6.5	-2.6	-2.9	45.0*	-6.8	-0.3	0.4
Cc1ccc(Cn2cc(CN(C3CC3)S(=O)(=O)c3ccccc3Br)nn2)cc1	.	-5.3	.	.	.	.	.
O=c1[nH]c(=O)n(CCc2ccc(F)cc2)c(O)c1C=NCc1ccc2c(c1)OCO2	32.8	-3.1	-3.4	68.3*	19.6	1.5	.
Cc1ccc(-c2cc(C(=O)NN=Cc3ccc(-c4ccccc4)cc3)[nH]n2)cc1	.	3.3	.	.	.	.	.
CN(C)CCn1c2c(c(SCC(=O)Nc3ccccc3)nc1=O)CCCC2	.	-0.6	-1.8	-2.1	-4.9	.	.
C=CCNC(=O)Cn1nc(-c2ccccc2)ccc1=O	30.4	13.4	2.5	61.3*	8.2	2.5	.
O=C1/C(=C/c2ccco2)SC(=S)N1C1CCS(=O)(=O)C1 (centres undefined)	21.9	-4.6	3.4	47.1*	18.3	51.6*	.
CCn1c(-c2ccccc2)c[nH]c1=S	-5.6	6.7	-0.3	-3.4	39.3	.	.
CCOC(=O)N1CCc2c(sc(NC(=O)Cc3ccccc3)c2C(=O)c2ccc(OC)cc2)C1	1.6	16.9	-1.0	-0.2	-5.8	.	.
O=C(Cc1cccs1)Nc1nnc(Cc2ccccc2)s1	20.2	-3.8	-3.5	63.8*	28.7	45.9*	-2.9
COc1cc(NC(=O)c2ccccn2)ccc1NC(=O)c1ccccc1Cl	.	-1.5	.	.	.	.	.
CCN1/C(=C\C(C)=O)Sc2ccc(OC)cc21	2.1	.	0.5	58.1*	16.4	66.5*	1.9
Cc1cccc(C)c1OCC(=O)NCc1nnc(SCC(=O)NC2CCCCC2C)n1C (centres undefined)	6.5	3.6	-2.1	52.7*	10.2	59.9*	2.7
COc1ccc2sc(NC(=O)c3ccco3)nc2c1	-4.3	14.2	4.6	61.0*	29.4	47.9*	-1.6
CCC(Sc1nnnn1C)C(=O)Nc1ccc(C(C)=O)cc1 (centres undefined)	3.5	2.0	-8.3	40.4*	17.8	28.6	.
CCCCCC[C@@H](CN(CCCC)S(C)(=O)=O)c1ccccc1	.	11.6	.	.	.	.	.
C=CCn1c(SCC(=O)OC(C)C)nnc1-c1ccc(C)cc1	.	7.1	.	.	.	.	.
O=C(CSc1nc2sccc2c(=O)[nH]1)N1CCN(c2ccccc2)CC1	2.3	4.0	0.8	87.2*	15.1	53.2*	-2.1
COc1ccc(NC(=S)NCCc2c[nH]c3ccccc23)c(OC)c1	11.8	6.7	1.2	-2.2	-0.7	.	.
